Experimental data published in PMC5540273 (PLoS ONE, 2017).

Key:
Details in all cases: concentration: 1 μM, replicates: in singlicate; n = 1
PRKD3 = tested on: PRKD3
PRKG1 = tested on: PRKG1
PRKG2 = tested on: PRKG2
PRKR = tested on: T1, PRKR
T1 construct: gene EIF2AK2

PRKX = tested on: PRKX
PRP4 = tested on: PRP4
PYK2 = tested on: T2, PYK2
T2 construct: gene PTK2B

QSK = tested on: QSK
RAF1 = tested on: RAF1
RET = tested on: RET
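Also: KINOMEscan kinase panel screen.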

Compound	%Inh (PRKD3) [%]	%Inh (PRKG1) [%]	%Inh (PRKG2) [%]	%Inh (PRKR) [%]	%Inh (PRKX) [%]	%Inh (PRP4) [%]	%Inh (PYK2) [%]	%Inh (QSK) [%]	%Inh (RAF1) [%]	%Inh (RET) [%]
O=C(Nc1cccc(-c2nn3ccccc3c2-c2ccnc(Nc3cccc(C(F)(F)F)c3)n2)c1)c1c(F)cccc1F [GSK292658]	29	3	0	0	8	5	0	2	72	73
COc1cc(Nc2nccc(N3CCC(NC(=O)Nc4cccc(C(C)=O)c4)C3)n2)cc(OC)c1OC (stereo not shown) [GSK1379753]	0	0	0	0	37	14	0	0	14	0
FC(F)(F)c1ccc(/C=C/c2cncnc2Nc2ccc3[nH]c(Cc4ccccc4)nc3c2)cc1 [GW709199]	0	0	6	2	0	0	30	0	46	8
CCCCc1nn2ncccc2c1-c1ccnc(Nc2ccc(N3CCN(C)CC3)cc2)n1 [GW684941]	86	0	4	0	31	36	40	43	0	99.5
CNC(=O)c1ccccc1Nc1nc(Nc2ccc(N3CCOCC3)cc2)ncc1Cl.Cl [GSK1576028]	81	74	88	72	17	77	99.7	18	0	100
Cc1ccc(S(=O)(=O)Nc2ccc(Nc3nccc(Nc4cccc5[nH]ncc45)n3)cc2)cc1 [GSK581271]	0	0	5	0	6	53	12	6	10	8
O=C(NC1CCN(c2ccnc(Nc3ccc(F)cc3)n2)C1)c1cc2ccccc2s1 (stereo not shown) [GSK1379716]	9	7	0	0	4	45	15	10	17	10
CC(C)c1nc(-c2cccc(NS(=O)(=O)c3c(F)cccc3F)c2F)c(-c2ccnc(Nc3ccc(N4CCOCC4)nc3)n2)s1 [GSK2008607]	100	0	0	29	0	0	3	90.5	100	99.7
CN(C)S(=O)(=O)c1cc(-c2ccc3nccc(-c4cccc(S(N)(=O)=O)c4)c3c2)cnc1N [GSK1669921]	100	34	76	0	27	0	6	7	9	58
Nc1ncc(-c2ccc3nccc(-c4ccncc4)c3c2)cc1S(=O)(=O)N1CCOCC1 [GSK1627798]	0	0	0	14	11	3	21	0	0	0
